For 15 compounds, growth results are on record in PubChem BioAssay (NCI).

Compounds without any hit were thinned out: in the full panel of roughly 83,000, 20% have a hit.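 Step 1: grow cells in 96-well plates. Step 2: add test compound at a single concentration. Step 3: incubate 48 h. Step 4: record percent growth.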 Unmarked numbers belong to inactive results. Calls of active or inactive are those of the source. Rule for the calls: active = growth percent below 10; inactive = the rest.

In this assay the test system is OVCAR-8 ovarian. Description: NCI-60 one-dose screen, 48 h (100 = growth as untreated, 0 = no growth, -100 = all killed). As to conditions: 10 µM unless noted.
With `Cc1ccc2c(C3C(C#N)=C(N)Oc4cc5ccccc5cc43)cc(=O)oc2c1` (stereo not given), the growth is 24.5%.

With `Oc1ccc(Cl)cc1Sc1cc(Cl)ccc1O`, the growth was 90.8%. Regarding `CCc1cccc(-c2ccccc2)c1`, the growth was 101%.

As for `CCCCNc1cc(C(=O)O)cc(S(N)(=O)=O)c1Oc1ccccc1`, the growth was 107%. The figure for `CC(C)Cn1cnc2c3ccccc3nc(NCn3nc(-c4cc(Cl)cc(Cl)c4Cl)oc3=S)c21` is 98.4%. The figure for `Clc1ccc2c(c1)nnn1c3ncccc3c(Br)c21` is 71.9%; for `Cc1ccc(-c2nc3c(N=Nc4ccc(S(N)(=O)=O)cc4)c(N)nn3c(N)c2C#N)cc1` it is 44.1%.

Take `O=C(C[n+]1ccccc1Cl)c1ccc2c(c1)CCCC2`: the growth was 102%. On to `COc1ccc(C2CC(c3cc(Cl)c(C)cc3OC)=NN2c2ccc(S(N)(=O)=O)cc2)cc1OC` (stereo not given), for which the growth was 73.8%. Then `CCN(CC)c1ccc(C2CC(c3cc(OC)c(OC)c(OC)c3)=NN2)cc1` (stereo not given), with 6.48% (active); and `COC(=O)CCCNS(=O)(=O)c1cc(C(=O)Nc2ccc(NC(=O)c3cc(S(=O)(=O)NCCCC(=O)OC)c(O)c(O)c3O)cc2)c(O)c(O)c1O`, with 73.6%; and `CC(NCCC(c1ccccc1)c1ccccc1)c1ccccc1` (stereo not given), with 84.3%.

With `CC/C(=C(\CC)c1ccc(OCCN(CC)CC)cc1)c1ccc(OCCN(CC)CC)cc1`, the growth is 53.3%. In the case of `Cc1ccc(N(CC2=NCCN2)c2cccc(O)c2)cc1`, the growth was 95.2%. For the compound `COc1ccc(C[C@H](N)C(=O)N[C@@H]2[C@@H](CO)OC(n3cnc4c(N(C)C)ncnc43)[C@@H]2O)cc1` (stereo not given in full), the growth is -52.3% (active).
